We go through nine compounds from PubChem BioAssay (EPA / NIEHS).

The target of assay [1] is Myc proto-oncogene protein (Homo sapiens) (UniProt P01106). The assay can be described thus: ATG_Myc_CIS: Attagene CIS-FACTORIAL HepG2 Assay for human Myelocytomatosis (Myc) Proto-Oncogene Transcription Factor (AID 2282990). The conditions noted are these: HepG2, Attagene cis-reporter transcription factor activity; actives raise or lower the signal. The method in brief:
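DMSO-normalised, bidirectionally fitted reporter mRNA signal. HepG2 cells transfected with cis reporter constructs, treated 24 h; transcripts detected by RT-PCR, 6-FAM primer extension and CE.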

Assay [2] can be described thus: ATG_NF_kB_CIS: Attagene CIS-FACTORIAL HepG2 Assay for human Nuclear Factor Kappa B (NF-kB) (AID 2282991). The conditions noted are these: HepG2 Attagene cis-factorial NF-kB reporter mRNA; actives raise or lower the signal. The method in brief: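 Fluorescence of labelled RT-PCR products separated by capillary electrophoresis gives reporter mRNA levels from transfected HepG2 cells exposed 24 h; values are fitted in both directions relative to DMSO.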

A short description of assay [3]: ATG_NRF2_ARE_CIS: Attagene CIS-FACTORIAL HepG2 Assay for human Nuclear Factor Erythroid 2 Related Factor 2 (NFR2) response to Antioxidant Response Elements (ARE) (AID 2282992). The note with it: HepG2 Attagene ARE/NRF2 reporter, transcription factor activity; actives raise or lower the signal. The method in brief: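 Multiplexed reporter mRNA profiling in HepG2 after a 24 h chemical exposure. Curves fitted in both directions relative to DMSO negative control.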

The target of assay [4] is Cellular tumor antigen p53 (Homo sapiens) (UniProt P04637). As to the kind of experiment: ATG_p53_CIS: Attagene CIS-FACTORIAL HepG2 Assay for human p53 Transcription Factor (AID 2282994). The conditions noted are these: HepG2 p53 cis-element reporter, Attagene mRNA; actives raise or lower the signal. The method in brief: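 Multiplexed reporter mRNA assay in human HepG2 liver cells; cis-regulated units report endogenous factor activity. Values come from bidirectional curve fitting against DMSO negative control after 24 h treatment.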

Assay [5] addresses human Peroxisome Proliferator-activated Receptor delta (PPARd), PPARD (gene 5467) (UniProt Q03181). The assay can be described thus: ATG_PPARd_TRANS: Attagene TRANS-FACTORIAL HepG2 Assay for human Peroxisome Proliferator-activated Receptor delta (PPARd) (AID 2283002; active = hit-call score of the fitted dose curve at least 0.9, where 1 is the maximum). The method in brief:
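Measured quantity: GAL4-UAS reporter transcript induction in HepG2 after 24 h chemical dosing, with NR-Gal4 chimeras supplied by transient transfection. Detection by RT-PCR and capillary electrophoresis; upward fit against DMSO.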

Assay [6] addresses Peroxisome proliferator-activated receptor gamma (Homo sapiens) (UniProt P37231). The assay can be described thus: ATG_PPARg_TRANS: Attagene TRANS-FACTORIAL HepG2 Assay for human Peroxisome Proliferator-activated Receptor-gamma (PPARg) (AID 2283007; active = hit-call score of the fitted dose curve at least 0.9, where 1 is the maximum). The method in brief:
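Twenty-four hours after chemical dosing of transiently transfected HepG2 cells, isolated RNA was converted to cDNA, reporter sequences amplified and 6-FAM-labelled, then HpaI-digested and analysed by capillary electrophoresis. Signal increase against DMSO was fitted.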

Assay [7] can be described thus: ATG_Oct_MLP_CIS: Attagene CIS-FACTORIAL HepG2 Assay for human Octamer-Binding Transcription Factor (Oct) (AID 2282993). The conditions noted are these: HepG2 Attagene cis-factorial Oct reporter, mRNA; actives raise or lower the signal. Put shortly:
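HepG2 cells transiently transfected with cis-element-driven reporter transcription units (endogenous TF activity); 24 h compound exposure. Reporter mRNA quantified by RT-PCR, 6-FAM labelling, HpaI digestion and capillary electrophoresis; bidirectional fit versus DMSO baseline.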

In assay [8] the target is human Retinoic Acid Receptor beta (RARb), RARB (gene 5915) (UniProt P10826). As to the kind of experiment: ATG_RARb_TRANS: Attagene TRANS-FACTORIAL HepG2 Assay for human Retinoic Acid Receptor beta (AID 2283004; active = hit-call score of the fitted dose curve at least 0.9, where 1 is the maximum). The method in brief:
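Transient transfection of HepG2 with multiple reporter units → chemical dosing, 24 h → total RNA isolation → RT with oligo(dT) → reporter-specific PCR, 6-FAM primer extension, HpaI digest → capillary electrophoresis. Positive direction vs DMSO control.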

For assay [9], the target named is human Peroxisome Proliferator-activated Receptor alpha (PPARa), PPARA (gene 5465) (UniProt Q07869). The assay can be described thus: ATG_PPARa_TRANS: Attagene TRANS-FACTORIAL HepG2 Assay for human Peroxisome Proliferator-activated Receptor alpha (PPARa) (AID 2283001; active = hit-call score of the fitted dose curve at least 0.9, where 1 is the maximum). Put shortly: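 Gain-of-signal endpoint: reporter mRNA induction relative to DMSO, detected by fluorescent RT-PCR and capillary electrophoresis. HepG2 cells transiently carried GAL4-UAS-driven reporter units plus NR-Gal4 fusion; exposure lasted 24 h.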

Assay [10] deals with Retinoic acid receptor alpha (Homo sapiens) (UniProt P10276). The assay can be described thus: ATG_RARa_TRANS: Attagene TRANS-FACTORIAL HepG2 Assay for human Retinoic Acid Receptor alpha (RARa) (AID 2283005; active = hit-call score of the fitted dose curve at least 0.9, where 1 is the maximum). Put shortly: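 HepG2 cells transiently transfected with multiple reporter units expressing chimeric RARα-GAL4 fusion, with GAL4-UAS-driven reporters. After 24 h compound exposure, reporter mRNA induction quantified by RT-PCR and capillary electrophoresis with fluorescent labeling; gain-of-signal fitted relative to DMSO control.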

For assay [11], the target named is Nuclear receptor subfamily 1 group I member 2 (Homo sapiens) (UniProt O75469). As to the kind of experiment: ATG_PXR_TRANS: Attagene TRANS-FACTORIAL HepG2 Assay for human Pregnane X Receptor (PXR) (AID 2283008; active = hit-call score of the fitted dose curve at least 0.9, where 1 is the maximum). Put shortly: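 Measures mRNA induction of a GAL4-UAS-driven reporter in human HepG2 cells transiently expressing PXR fused to Gal4, following 24 h treatment. DMSO served as negative control and baseline.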

A short description of assay [12]: BSK_3C_TissueFactor: BioMAP Diversity Plus: 3C Assay for Tissue Factor Biomarker Activity (AID 2282997). The note with it: BioMAP 3C HUVEC, tissue factor biomarker readout; actives raise or lower the signal. Put shortly: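 ELISA read-out of Tissue Factor levels on human umbilical vein endothelium collected 24 h after chemical dosing. Gain or loss of signal was fitted relative to DMSO.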

Assay [13] is described as follows: BSK_3C_uPAR: BioMAP Diversity Plus: 3C Assay for Urokinase-type plasminogen activator receptor (uPAR) Biomarker Activity (AID 2282998). The conditions noted are these: BioMAP 3C HUVEC, uPAR biomarker ELISA; actives raise or lower the signal. The method in brief:
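Primary human umbilical vein endothelial cells, 3C system; surface uPAR measured by ELISA 24 h after dosing. Cytotoxicity via SRB total protein in parallel cultures; bidirectional fit against DMSO.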
On the technique in general: An ELISA detects its analyte on a solid surface through an enzyme-linked reagent.

The nature of assay [14]: BSK_3C_VCAM1: BioMAP Diversity Plus: 3C Assay for Vascular cell adhesion molecule 1 (VCAM1) Biomarker Activity (AID 2282999). The conditions noted are these: BioMAP 3C HUVEC, VCAM1 ELISA, cytokine-stimulated; actives raise or lower the signal. The method in brief:
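Human umbilical vein endothelial cells were dosed with compound for 24 h, after which cell-surface VCAM-1 was quantified by ELISA. Bidirectional curve fitting used DMSO as negative control and activity baseline.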

Assay [15] is described as follows: BSK_4H_Eotaxin3: BioMAP Diversity Plus: 4H Assay for Eotaxin 3 Biomarker Activity (AID 2283000).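 As to outcome: CCL26 protein level quantified by ELISA in parallel with SRB cytotoxicity check.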 The conditions noted are these: primary human endothelial cells (HUVEC); actives raise or lower the signal. The method in brief:
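Chemicals were added to human umbilical vein endothelium cultures, and Eotaxin-3 was quantified by ELISA at 24 h. Values were derived by bidirectional fitting with DMSO serving as negative control and activity baseline.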

The nature of assay [16]: BSK_3C_Proliferation: Cell Proliferation Assessment in the BioMAP Diversity Plus: 3C Assay (AID 2283006).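 As to AC50: potency may reflect either rise or fall in cell number versus DMSO.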 The note with it: primary human endothelial cells (HUVEC). The method in brief: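 Read-out is total protein by SRB absorbance at 560 nm, taken as a proxy for relative cell number. Primary human umbilical vein endothelium cultured below confluence was dosed for 48 h, TCA-fixed and SRB-stained; curves were fitted bidirectionally versus DMSO.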

Assay [17] deals with human RAR-related Orphan Receptor beta (RORb), RORB (gene 6096) (UniProt Q92753). As to the kind of experiment: ATG_RORb_TRANS: Attagene TRANS-FACTORIAL HepG2 Assay for human RAR-related Orphan Receptor beta (RORb) (AID 2283010; active = hit-call score of the fitted dose curve at least 0.9, where 1 is the maximum). The method in brief: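 Readout is reporter-gene mRNA induction, detected as fluorescence after RT-PCR and capillary electrophoresis, fitted for gain of signal against DMSO controls. Transiently transfected HepG2 liver cells carrying GAL4-UAS reporter constructs were treated for 24 hours.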

Assay [18] has as its target human RAR-related Orphan Receptor gamma (RORg), RORC (gene 6097) (UniProt P51449). As to the kind of experiment: ATG_RORg_TRANS: Attagene TRANS-FACTORIAL HepG2 Assay for human RAR-related Orphan Receptor gamma (RORg) (AID 2283011; active = hit-call score of the fitted dose curve at least 0.9, where 1 is the maximum). Put shortly:
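First, HepG2 liver cells were transfected with GAL4-UAS-driven reporter constructs and the RORg-Gal4 fusion. Next, they were treated with chemical for 24 h. Finally, reporter mRNA was quantified by RT-PCR and capillary electrophoresis, with upward activity fitted against DMSO.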

Inconclusive results are not listed. The source made the active and inactive calls. The calls were made as follows, unless noted: active = hit-call score of the fitted dose curve at least 0.9, where 1 is the maximum; inactive = score below 0.9.

Peroxisome proliferator-activated receptor gamma (Homo sapiens), sequence (P37231 whole entry, looked up): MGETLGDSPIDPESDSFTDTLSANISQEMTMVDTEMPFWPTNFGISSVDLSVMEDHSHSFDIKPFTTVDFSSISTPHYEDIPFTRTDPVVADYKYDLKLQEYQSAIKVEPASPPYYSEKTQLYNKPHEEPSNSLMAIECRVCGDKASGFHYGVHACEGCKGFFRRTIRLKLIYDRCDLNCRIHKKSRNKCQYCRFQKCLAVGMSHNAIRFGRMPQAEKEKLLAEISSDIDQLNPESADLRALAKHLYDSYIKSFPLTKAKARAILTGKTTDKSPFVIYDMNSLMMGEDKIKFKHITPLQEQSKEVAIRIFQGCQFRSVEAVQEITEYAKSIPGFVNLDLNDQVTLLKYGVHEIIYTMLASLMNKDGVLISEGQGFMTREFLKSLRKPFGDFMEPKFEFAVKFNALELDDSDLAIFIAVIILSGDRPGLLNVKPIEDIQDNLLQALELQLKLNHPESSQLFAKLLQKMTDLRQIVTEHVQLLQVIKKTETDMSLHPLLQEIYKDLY
Myc proto-oncogene protein (Homo sapiens), sequence (P01106 whole entry, looked up): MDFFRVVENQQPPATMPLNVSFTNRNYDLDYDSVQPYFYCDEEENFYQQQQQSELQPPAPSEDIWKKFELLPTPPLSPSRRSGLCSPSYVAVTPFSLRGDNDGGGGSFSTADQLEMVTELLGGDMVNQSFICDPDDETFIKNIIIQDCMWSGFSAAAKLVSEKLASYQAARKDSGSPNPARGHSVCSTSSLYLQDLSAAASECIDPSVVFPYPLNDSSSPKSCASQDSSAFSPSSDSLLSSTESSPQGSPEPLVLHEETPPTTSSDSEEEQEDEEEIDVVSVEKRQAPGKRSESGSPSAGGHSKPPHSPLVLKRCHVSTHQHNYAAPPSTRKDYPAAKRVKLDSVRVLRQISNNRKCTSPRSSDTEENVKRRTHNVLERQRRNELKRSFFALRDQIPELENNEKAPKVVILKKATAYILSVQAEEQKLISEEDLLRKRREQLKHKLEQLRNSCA
human Peroxisome Proliferator-activated Receptor alpha (PPARa), PPARA (gene 5465), sequence (Q07869 whole entry, looked up, the tested form may be a part): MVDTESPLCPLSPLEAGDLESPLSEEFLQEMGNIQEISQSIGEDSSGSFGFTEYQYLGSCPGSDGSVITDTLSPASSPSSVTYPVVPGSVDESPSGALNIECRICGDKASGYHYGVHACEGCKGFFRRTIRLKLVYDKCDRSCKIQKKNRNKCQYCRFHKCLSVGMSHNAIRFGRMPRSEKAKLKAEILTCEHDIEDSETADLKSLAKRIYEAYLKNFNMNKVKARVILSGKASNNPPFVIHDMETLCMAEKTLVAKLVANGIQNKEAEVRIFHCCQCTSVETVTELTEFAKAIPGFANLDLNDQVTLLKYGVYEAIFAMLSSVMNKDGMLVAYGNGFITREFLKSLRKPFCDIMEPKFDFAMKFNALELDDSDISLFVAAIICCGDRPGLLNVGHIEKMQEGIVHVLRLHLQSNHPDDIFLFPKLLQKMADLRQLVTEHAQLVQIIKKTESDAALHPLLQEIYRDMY
Cellular tumor antigen p53 (Homo sapiens), sequence (P04637 whole entry, looked up): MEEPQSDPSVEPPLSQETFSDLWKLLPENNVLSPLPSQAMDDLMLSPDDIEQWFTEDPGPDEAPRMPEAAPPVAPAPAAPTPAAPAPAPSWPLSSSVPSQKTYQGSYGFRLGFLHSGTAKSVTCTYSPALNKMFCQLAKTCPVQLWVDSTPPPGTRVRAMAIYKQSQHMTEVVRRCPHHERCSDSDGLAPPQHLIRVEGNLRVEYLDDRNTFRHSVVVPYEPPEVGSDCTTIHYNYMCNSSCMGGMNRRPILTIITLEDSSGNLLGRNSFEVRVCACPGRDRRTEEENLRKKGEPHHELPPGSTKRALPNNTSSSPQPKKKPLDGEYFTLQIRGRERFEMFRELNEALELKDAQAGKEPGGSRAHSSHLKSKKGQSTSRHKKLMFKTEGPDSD
Nuclear receptor subfamily 1 group I member 2 (Homo sapiens), sequence (O75469 whole entry, looked up, the tested form may be a part): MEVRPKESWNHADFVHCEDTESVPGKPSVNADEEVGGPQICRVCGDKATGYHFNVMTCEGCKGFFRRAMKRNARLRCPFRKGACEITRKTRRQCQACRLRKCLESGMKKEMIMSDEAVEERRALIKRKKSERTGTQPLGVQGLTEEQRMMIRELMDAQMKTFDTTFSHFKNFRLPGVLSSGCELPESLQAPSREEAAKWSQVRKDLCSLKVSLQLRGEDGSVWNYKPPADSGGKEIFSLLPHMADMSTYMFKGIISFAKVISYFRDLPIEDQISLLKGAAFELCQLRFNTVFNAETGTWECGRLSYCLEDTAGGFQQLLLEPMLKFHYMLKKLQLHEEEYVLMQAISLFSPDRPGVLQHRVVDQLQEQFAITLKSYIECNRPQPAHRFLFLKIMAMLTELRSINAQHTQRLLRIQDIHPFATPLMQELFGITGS
human Peroxisome Proliferator-activated Receptor delta (PPARd), PPARD (gene 5467), sequence (Q03181 whole entry, looked up, the tested form may be a part): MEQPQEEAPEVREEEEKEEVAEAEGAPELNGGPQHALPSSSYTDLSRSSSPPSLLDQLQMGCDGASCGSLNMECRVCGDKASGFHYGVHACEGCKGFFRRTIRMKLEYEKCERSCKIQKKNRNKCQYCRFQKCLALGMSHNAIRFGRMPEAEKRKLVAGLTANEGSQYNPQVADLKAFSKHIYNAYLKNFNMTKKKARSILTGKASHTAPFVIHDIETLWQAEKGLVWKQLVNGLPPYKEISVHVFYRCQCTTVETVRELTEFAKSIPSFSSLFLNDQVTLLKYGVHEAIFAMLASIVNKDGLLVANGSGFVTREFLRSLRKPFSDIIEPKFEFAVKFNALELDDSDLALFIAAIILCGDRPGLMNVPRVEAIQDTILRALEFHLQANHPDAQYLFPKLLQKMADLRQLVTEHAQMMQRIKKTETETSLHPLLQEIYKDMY
human RAR-related Orphan Receptor beta (RORb), RORB (gene 6096), sequence (Q92753 whole entry, looked up, the tested form may be a part): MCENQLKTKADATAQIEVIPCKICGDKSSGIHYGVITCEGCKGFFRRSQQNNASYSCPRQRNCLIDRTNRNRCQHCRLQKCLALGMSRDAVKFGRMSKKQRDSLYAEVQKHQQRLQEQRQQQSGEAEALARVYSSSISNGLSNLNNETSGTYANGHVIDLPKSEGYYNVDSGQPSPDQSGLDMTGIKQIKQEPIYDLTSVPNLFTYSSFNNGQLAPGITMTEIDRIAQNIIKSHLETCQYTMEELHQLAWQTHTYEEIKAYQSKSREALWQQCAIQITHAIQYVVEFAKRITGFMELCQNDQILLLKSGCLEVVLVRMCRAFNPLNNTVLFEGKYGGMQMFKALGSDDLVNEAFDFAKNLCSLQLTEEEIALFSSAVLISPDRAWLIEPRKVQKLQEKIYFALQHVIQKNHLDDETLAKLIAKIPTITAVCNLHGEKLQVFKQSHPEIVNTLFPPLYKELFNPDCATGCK
Retinoic acid receptor alpha (Homo sapiens), sequence (P10276 whole entry, looked up, the tested form may be a part): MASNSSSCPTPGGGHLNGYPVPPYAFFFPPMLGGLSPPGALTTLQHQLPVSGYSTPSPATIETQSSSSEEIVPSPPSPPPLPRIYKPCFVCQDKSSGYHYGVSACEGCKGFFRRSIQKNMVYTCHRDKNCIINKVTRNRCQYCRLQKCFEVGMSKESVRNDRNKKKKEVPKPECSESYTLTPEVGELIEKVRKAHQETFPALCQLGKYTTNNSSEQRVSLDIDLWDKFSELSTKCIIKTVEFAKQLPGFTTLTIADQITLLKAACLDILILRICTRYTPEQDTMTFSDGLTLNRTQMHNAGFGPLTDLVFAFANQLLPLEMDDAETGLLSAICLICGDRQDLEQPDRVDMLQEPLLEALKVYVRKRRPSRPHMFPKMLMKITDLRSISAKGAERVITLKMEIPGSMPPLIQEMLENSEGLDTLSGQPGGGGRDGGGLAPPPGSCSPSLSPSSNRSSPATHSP
human Retinoic Acid Receptor beta (RARb), RARB (gene 5915), sequence (P10826 whole entry, looked up): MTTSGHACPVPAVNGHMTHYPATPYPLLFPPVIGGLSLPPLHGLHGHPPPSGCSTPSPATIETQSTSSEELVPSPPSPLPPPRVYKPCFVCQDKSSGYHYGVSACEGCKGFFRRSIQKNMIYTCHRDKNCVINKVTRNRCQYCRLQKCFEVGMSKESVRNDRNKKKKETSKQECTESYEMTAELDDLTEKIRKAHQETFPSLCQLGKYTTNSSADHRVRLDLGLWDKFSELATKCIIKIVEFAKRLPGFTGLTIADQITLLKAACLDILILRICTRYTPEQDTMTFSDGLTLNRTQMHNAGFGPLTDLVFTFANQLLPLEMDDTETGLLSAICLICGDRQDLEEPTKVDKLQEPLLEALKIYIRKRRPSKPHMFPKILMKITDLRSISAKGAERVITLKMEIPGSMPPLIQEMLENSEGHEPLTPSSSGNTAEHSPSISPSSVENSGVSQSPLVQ
human RAR-related Orphan Receptor gamma (RORg), RORC (gene 6097), sequence (P51449 whole entry, looked up, the tested form may be a part): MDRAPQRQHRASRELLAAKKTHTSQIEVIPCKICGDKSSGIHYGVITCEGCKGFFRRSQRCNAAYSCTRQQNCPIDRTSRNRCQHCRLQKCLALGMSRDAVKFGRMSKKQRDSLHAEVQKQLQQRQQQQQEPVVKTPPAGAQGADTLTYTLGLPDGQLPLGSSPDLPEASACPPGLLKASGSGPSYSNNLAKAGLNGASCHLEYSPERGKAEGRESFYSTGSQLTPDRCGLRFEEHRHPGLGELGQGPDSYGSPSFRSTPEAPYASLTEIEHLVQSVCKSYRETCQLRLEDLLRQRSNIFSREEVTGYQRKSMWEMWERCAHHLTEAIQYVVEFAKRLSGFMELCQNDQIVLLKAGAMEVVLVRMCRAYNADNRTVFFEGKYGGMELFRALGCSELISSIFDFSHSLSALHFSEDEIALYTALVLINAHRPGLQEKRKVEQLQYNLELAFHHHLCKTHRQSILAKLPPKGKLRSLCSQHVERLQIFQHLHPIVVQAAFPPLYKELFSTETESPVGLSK

Take `C=COCCOCCOC=C`: the outcome in assay [1], in assay [2], in [3], in assay [4], in assay [5] and in assay [6] was inactive.

Regarding `CCNCCO`, the compound was classed as inactive in [1], in [2], in [3], in assay [7], in assay [8] and in assay [6].

For `O=C(Nc1ccc2c(c1)Cc1ccccc1-2)C(F)(F)F`, the compound was called inactive in [1], in [2], in assay [4], in assay [9], in assay [10] and in [6]. Further, the results for the AC50 in assay [3] and in assay [11] were 24.8 µM (active) and 27.7 µM (active), respectively.

Take `CCCCCCCCCCCCCCCC(=O)OC/C=C(C)/C=C/C=C(C)/C=C/C1=C(C)CCCC1(C)C`: the outcome in [1], in assay [7], in [4], in assay [12], in assay [13] and in [15] was inactive. Besides, the result in assay [9] and in assay [5] was inactive. The AC50 – broadly, the concentration giving half of the maximal activity seen – in [3] is 23.9 µM (active); in assay [14] it was 20 µM (active); in [16], 4.06 µM (active); in assay [6], 37.9 µM (active); in [11], 2.82 µM (active).

With `C[N+](C)(C)CCCCCC[N+](C)(C)C`, the compound was called inactive in assay [1], in [2], in [3], in [4], in assay [5] and in assay [8]. For the same compound, the outcome in assay [6] was inactive.

With `OC[C@H]1O[C@@H]2O[C@H]3[C@H](O)[C@@H](O)[C@@H](O[C@H]4[C@H](O)[C@@H](O)[C@@H](O[C@H]5[C@H](O)[C@@H](O)[C@@H](O[C@H]6[C@H](O)[C@@H](O)[C@@H](O[C@H]7[C@H](O)[C@@H](O)[C@@H](O[C@H]8[C@H](O)[C@@H](O)[C@@H](O[C@H]9[C@H](O)[C@@H](O)[C@@H](O[C@H]1[C@H](O)[C@H]2O)O[C@@H]9CO)O[C@@H]8CO)O[C@@H]7CO)O[C@@H]6CO)O[C@@H]5CO)O[C@@H]4CO)O[C@@H]3CO`, the compound was classed as inactive in assay [1], in [2], in [3], in assay [7], in assay [6] and in [17]. Also, the compound was classed as inactive in assay [18].

Regarding `c1ccc(CCc2ccccc2)cc1`, the result in assay [1], in assay [7], in assay [4], in [9], in assay [5] and in assay [6] was inactive. The AC50 was 149 µM (active) in [3]; 14.5 µM (active) in [12]; 36.7 µM (active) in assay [13]; 29.8 µM (active) in [14]; 30.7 µM (active) in [15]; 22.7 µM (active) in assay [16]. The half-maximal activity concentration (AC50) in assay [11] was 31.6 µM (active).

For `CCOCCOCCOCC`, the call in assay [1], in assay [2], in assay [3], in assay [4], in assay [9] and in assay [10] was inactive. In addition, the call in assay [6] was inactive.

With `CC(C)(N=C=O)c1cccc(C(C)(C)N=C=O)c1`, the compound was classed as inactive in assay [1], in assay [2], in [12], in [13], in [14] and in assay [15]. The call in [5], in [16] and in assay [17] was inactive. The AC50 is 13 µM (active) in [3] and 11.3 µM (active) in assay [11].
